In all, about 5,500 compounds went through this assay and about 2,000 (36%) were called active. Inconclusive results (about 18%) are left out. Cut-off read from the data, not from the text of the source: active = normalized growth mostly below about 0.91 (no sharp cut-off); inconclusive = no clear call, values can overlap the other calls; inactive = mostly above about 0.92. Some of the results follow.
Experiment: chemical genetic growth profiling, strain panel (AID 1159580);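 note: tested at 20 µM; growth read once vehicle control cultures reached saturation at 30 °C; 1 = growth at the plate median or of vehicle wells; lower values mean less growth of the strain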
Conditions: S. cerevisiae deletion strains, growth OD

Measured: normalized growth

C[C@@H](CN1CCC(Cc2ccccc2)CC1)[C@@H](O)c1ccc(O)cc1
inactive: locus YAL040C, strain CLN3, hits give low values 1.07 | locus YCL061C, strain MRC1 (second series), hits give low values 0.996 | locus YDR363W, strain ESC2, hits give low values 1.01 | locus YER002W, strain NOP16, hits give low values 1.01 | locus YGR078C, strain PAC10, hits give low values 0.996 | locus YMR263W, strain SAP30, hits give low values 1 | locus YMR307W, strain GAS1, hits give low values 1.05 | locus YNL128W, strain TEP1, hits give low values 1.03 | locus YNL175C, strain NOP13, hits give low values 0.993 | locus YNL197C, strain WHI3, hits give low values 0.999 | locus YNL224C, strain SQS1, hits give low values 1.02 | locus YNL322C, strain KRE1, hits give low values 0.979 | locus YOR083W, strain WHI5 (second series), hits give low values 1 | locus YPL241C, strain CIN2, hits give low values 0.99

From PubChem BioAssay AID1159580 (chemical genetic matrix, 2015)
